# Measurements published in PubChem BioAssay AID1745848 (National Center for Advancing Translational Sciences (NCATS), 2022).
# About 940 (45%) of roughly 2,100 compounds were called active. Another 48% or so got no clear call; they are omitted. The set was probably picked from earlier hits. Some of the results follow. Unmarked numbers belong to inactive results. Calls come from the whole dose curve; as a rule, active = well fitted inhibition curve with a large enough effect; inconclusive = small, poorly fitted or top-dose-only effect; inactive = no such curve, though single readings can be large or run the other way.
# Test: Confirmatory qHTS for Inhibitors of ATXN expression; note: nearly all actives have a fitted effect of over 65% in size;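 for activity change, negative = inhibition: 0% = DMSO vehicle wells and -100% = medium-only wells without cells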
# Details: ATXN2-luciferase reporter cells, luminescence, 24 h; series mostly up to 11.5 µM; activity change, negative = inhibition: at the top concentration
# Method in brief: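 Cells carrying ATXN2-luciferase reporter exposed 24 h at 37 C to compound. Viability then read by CellTiter-Fluor (25 uM GF-AFC, 30 min), followed by SteadyGlo luminescence; medium-only wells set 100% inhibition.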
# Potency is the fitted concentration of half-maximal effect.
Structure (SMILES),"activity change, negative = inhibition",Potency
CC(C)Cn1c(/C=N/Nc2nc3ccccc3[nH]2)nc2ccccc21,,8.91 µM (active)
O=C1c2cccc3c([N+](=O)[O-])ccc(c23)C(=O)N1c1ccccn1,,3.98 µM (active)
CCCc1nc(NC2CCCCC2)c(C#N)c2c1COC(C)(C)C2,4.81%,
CCN(CC)C(=O)C1=C(C)N(CCC2=CCCCC2)C(=O)C(CC(=O)NC(c2ccccc2)c2ccccc2)C1 (stereo not given),-19.3%,
Cc1ccc(-c2nc3ccc(Cl)cn3c2CC(C)(C)C)cc1,-10.7%,
O=C(CCCC(=O)Nc1cccc(Br)c1)N/N=C/c1cc([N+](=O)[O-])ccc1O,,3.16 µM (active)
Cn1c(-[n+]2c(-c3ccccc3)cc(-c3ccccc3)cc2-c2ccccc2)nc2c([N+](=O)[O-])cccc21,-13.5%,
CCCCCn1c(=O)c2ccccc2n2c(CCl)nnc12,,15.8 µM (active)
Cn1c(SCC(=O)N/N=C/c2ccc([N+](=O)[O-])s2)nnc1-c1ccccc1,,17.8 µM (active)
Cc1cc(/C=N/n2cnnc2)c(C)n1-c1ccc(OCc2ccc(Cl)cc2Cl)cc1,,7.94 µM (active)
CN(C)C(=O)CSc1nc(-c2ccccc2)nc2c1CCCC2,,17.8 µM (active)
COc1ccc(/C(N)=N/OC(=O)N2CCOCC2)cc1,-30.8%,
Cc1ccc(/C=C2\SC(=S)N(CCCC(=O)Nc3ccccc3C(=O)O)C2=O)cc1,,2.24 µM (active)
Cc1cc(/C=N/n2c(COc3ccccc3)nc3ccccc3c2=O)c(O)c([N+](=O)[O-])c1,,7.94 µM (active)
C/C(=N\NC(=O)C(C)n1nc(C)c([N+](=O)[O-])c1C)c1ccccc1O (stereo not given),,3.16 µM (active)
CCN1CCN(C(=S)c2ccc(-c3ccccc3)cc2)CC1,,1.58 µM (active)
CC1=CC(C)(C)Nc2ccc(OC(=O)CN3C(=O)CCC3=O)cc21,,3.55 µM (active)
COc1ccccc1NC(=S)NC(=O)c1ccc(Cn2cc(Br)cn2)cc1,-19.7% [at 57.5 µM],
CCCCOc1ccc(C(=O)NNC(=S)NC(=O)CC)cc1,,2.82 µM (active)
O=c1[nH]c(=O)n(C2C[C@H](O)[C@@H](CO)O2)cc1C(F)(F)F (stereo not given in full),,1.26 µM (active)
CC1=NN(c2nc3ccccc3[nH]2)C(=O)C1Cc1ccccc1 (stereo not given),,2 µM (active)
Cc1ccc(/C=C2\SC(=S)N(CCCC(=O)Nc3nccs3)C2=O)cc1,,7.08 µM (active)
Oc1cccc(C(Nc2nccs2)c2ccc3cccnc3c2O)c1 (stereo not given),,2.51 µM (active)

Structure (SMILES),"activity change, negative = inhibition",Potency
CCCOc1ccc(C(=O)C(CN2CCOCC2)c2ccccc2)cc1 (stereo not given),,25.1 µM (active)
Cc1cc(C(=O)N/N=C/c2cc(Br)cc([N+](=O)[O-])c2O)c2ccccc2n1,,3.16 µM (active)
CC(=NNC(=O)c1ccncc1)c1ccc(O)cc1O,,12.6 µM (active)
Cc1c(C(=O)NCc2ccc(Cl)c(Cl)c2)sc(=O)n1Cc1ccc(S(C)(=O)=O)cc1,-22.8%,
COc1cc(NC(=O)N2CCc3nc(Nc4cc(Cl)cc(Cl)c4)ncc3C2)cc(OC)c1OC,,3.98 µM (active)
Cn1c(NCCN2CCCC2)nc2cc(-c3ccsc3)sc2c1=O,,28.2 µM (active)
Cc1ccc(C(=O)NCCN2C3=NC[C@@H](Cc4ccccc4)N3C[C@H]2Cc2ccc(O)cc2)cc1Br,,2.82 µM (active)
O=C1/C(=C/c2ccc([N+](=O)[O-])cc2)C=C(c2ccccc2)N1c1ccc(O)cc1,,2.51 µM (active)
Cn1c(CO)cnc1S(=O)(=O)Cc1ccc([N+](=O)[O-])cc1,-3.34% [at 57.5 µM],
CCCN(CCC)S(=O)(=O)c1ccc(C(=O)Nc2nnc(-c3cc(OC)cc(OC)c3)o2)cc1,,1.58 µM (active)
CCC(=O)NC(c1ccc(C)cc1)c1cc([N+](=O)[O-])c2cccnc2c1O (stereo not given),,6.31 µM (active)
CN(C)CCNc1ccc2nnn3c4ccc(O)cc4c(=O)c1c23,,2 µM (active)
O=C(N/N=C\c1cc(Cl)ccc1O)c1ccc(S(=O)(=O)N2CCCCC2)cc1,,0.708 µM (active)
CN1C/C(=C/c2cccnc2)C(=O)/C(=C/c2cccnc2)C1,1.08%,
C/C(=N\NC(=O)C1CCCN(S(=O)(=O)c2ccccc2)C1)c1ccccn1 (stereo not given),,0.794 µM (active)
COc1ccc(Cc2nnc(N/N=C/c3ccc(O)cc3)[nH]c2=O)cc1OC,,0.631 µM (active)
Cc1cnc(NC(=O)C2CC(=O)N(c3cccc(Cl)c3)C2)s1 (stereo not given),,0.112 µM (active)
O=C(Nc1ccc(Cl)c(Cl)c1)Nc1nnc(CSc2ccccc2)s1,,1.78 µM (active)
C/C(=N\NC(=O)CCCNc1ccc(C)cc1)c1ccccn1,,14.1 µM (active)
O=C1CCCC(O)=C1C=NCc1ccccc1,19.3%,
CO[C@@]12[C@@H]3N[C@@H]3CN1C1=C(C(=O)C(N)=C(C)C1=O)[C@@H]2COC(N)=O,6.61%,
CC1CCCCC1NC(=O)/C(C#N)=C/C=C/c1ccccc1[N+](=O)[O-] (stereo not given),,3.16 µM (active)
C=CCOC(=O)C1=C[C@@H](c2ccc3c(c2)OCO3)C[C@@H](OCCCCO)O1,-7.67% [at 57.5 µM],

Structure (SMILES),"activity change, negative = inhibition",Potency
CN(CC(=O)NCc1ccc(F)cc1)CC(=O)Nc1ccc(Cl)c(C(F)(F)F)c1,,25.1 µM (active)
CN(C)S(=O)(=O)c1ccc(-c2csc(N/N=C/c3ccco3)n2)cc1,,2.82 µM (active)
CCN1CCN(CCCNC(=O)c2ccc(/C=C3/Sc4ccccc4N(Cc4ccccc4F)C3=O)cc2)CC1,,28.2 µM (active)
CNc1nc2c(N)ncnc2n1[C@H]1O[C@@H](CO)[C@H](O)[C@@H]1O,,2.82 µM (active)
CC1(C(=O)NC2CCN(Cc3ccccc3)CC2)CCN1Cc1ccc2ccccc2c1 (stereo not given),,2.51 µM (active)
COc1cccc(NC(=O)/C=C/c2ccc(S(=O)(=O)N3CCOCC3)cc2)c1,-14.6% [at 57.5 µM],
NC(c1ccccc1)c1csc(NC(=O)Nc2ccccc2Oc2ccccc2)n1 (stereo not given),,3.16 µM (active)
NC(Cc1ccccc1)c1csc(Nc2ccc(C(F)(F)F)cn2)n1 (stereo not given),,31.6 µM (active)
COc1cc([C@@H]2c3cc4c(cc3[C@@H](O[C@@H]3O[C@@H]5CO[C@@H](C)O[C@H]5[C@H](O)[C@H]3O)[C@H]3COC(=O)[C@H]23)OCO4)cc(OC)c1O,,0.631 µM (active)
Cn1nnnc1Sc1ncnc2scc(-c3ccc[nH]3)c12,,28.2 µM (active)
Cc1nc2ccc(NC(=O)c3cccc(S(=O)(=O)N(C)c4ccccc4)c3)cc2s1,,3.98 µM (active)
O=C(NN=Cc1c(O)ccc2ccccc12)c1ccc2c(c1)OCO2,,2 µM (active)
CSc1ncnc2c1ncn2CC(=O)C1CCC2C3CCC4=CC(=O)CCC4(C)C3CCC12C (stereo not given),,11.2 µM (active)
O=C(N/N=C/c1c(O)n(Cc2ccccc2)c(=O)c2ccccc12)c1cccnc1,,15.8 µM (active)
O=[N+]([O-])c1ccc(O)c(/C=N\N=C2c3ccccc3-c3ccccc32)c1,,3.98 µM (active)
CC(=O)C(C(C)=O)c1c(Cl)c(O)c(O)c2c(C(=O)c3ccccc3)coc12,,5.62 µM (active)
CCCCn1c(/C=N/Nc2nc3ccccc3[nH]2)nc2ccccc21,-15.3%,
Cc1nc2ccc(NC(=O)c3ccc(S(=O)(=O)N(C)c4ccccc4)cc3)cc2s1,,2.24 µM (active)
CCCC1CCC(c2ccc(C(=O)NN)cc2)CC1 (stereo not given),,2.82 µM (active)
O=[N+]([O-])c1ccc(O)c(/C=N/Nc2ncnc3c2cnn3-c2ccccc2)c1,,1.26 µM (active)
CC1CCN(Cc2c(C(=O)N/N=C/c3cc(Br)ccc3O)nnn2-c2nonc2N)CC1,,0.794 µM (active)
O=C(CNC(=O)c1cccc(F)c1)N/N=C/c1cc(Br)ccc1OC(=O)/C=C/c1ccco1,,7.94 µM (active)
CCOC(=O)c1c(SCCN2CCCCC2)n(-c2ccccc2)c(=S)n(-c2ccccc2)c1=O,,22.4 µM (active)

Structure (SMILES),"activity change, negative = inhibition",Potency
Cc1nc(-c2ccc(F)cc2)c(CC(=O)N(C)CC(=O)Nc2ccc(Cl)c(C(F)(F)F)c2)s1,,25.1 µM (active)
NS(=O)(=O)c1ccc(CCNC(=O)COC(=O)/C=C/c2cc(Br)ccc2F)cc1,-3.85%,
CC[n+]1ccccc1/C=C1\Sc2ccc(C)cc2N1C,,8.91 µM (active)
Cc1ccc(F)cc1-c1cc2nc(NCCCN(C)C)n(C)c(=O)c2s1,,17.8 µM (active)
Cc1ccc(/C=C2/SC(=S)N(CCCC(=O)Nc3ccc(O)cc3)C2=O)cc1,,1.41 µM (active)
O=C(CSc1n[nH]c(-c2ccccn2)n1)Nc1ccc(F)cc1,,8.91 µM (active)
COc1cc(/C=C/c2ccc3cccc(O)c3n2)cc(OC)c1OC,-20.7% [at 57.5 µM],
C/C(=N\OCC(=O)N/N=C/c1ccccc1O)c1cccs1,,12.6 µM (active)
CCn1c2ccccc2c2cc(NC(=O)COC(=O)Cc3cn4ccsc4n3)ccc21,,1.26 µM (active)
COc1cccc(/C=N/NC(=O)Cn2nc(C)c([N+](=O)[O-])c2C)c1O,,14.1 µM (active)
COc1ccc(CC2C(=O)NC(C)C(=O)N(C)C3Cc4ccc(cc4)Oc4cc(ccc4O)CC(C(=O)NC(C)C(=O)NC(C)C(=O)N2C)N(C)C3=O)cc1 (stereo not given),,0.251 µM (active)
Cc1[nH]c2ccccc2c1C1=NNC(=Nc2ccc(F)cc2)SC1,,31.6 µM (active)
CCC(CC)C(=O)c1c[nH]c(C(=O)NCc2ccccn2)c1,-10.4% [at 57.5 µM],
CSc1nc(-c2ccc(Cl)cc2)nc(N)c1C#N,,2.82 µM (active)
CCOC(=O)c1c(NC(=O)C(Sc2ccccc2)c2ccccc2)sc(C(=O)N(C)C)c1C (stereo not given),,25.1 µM (active)
O=C(COc1ccc(F)cc1)N/N=C/c1cccc2cccnc12,,3.55 µM (active)
CC(=O)NC(c1ccc(C)cc1)c1cc(Cl)c2cccnc2c1O (stereo not given),,2.51 µM (active)
CC(NC(=O)Nc1cccc([N+](=O)[O-])c1)c1ccc2c(c1)OCO2 (stereo not given),-5.8%,
Cc1ccn2c(Nc3ccccc3C)c(-c3ccccn3)nc2c1,,3.55 µM (active)
Cn1c2c(c(=O)[nH]c1=O)C(c1cccc(O)c1)C1=C(N2)c2ccccc2C1=O (stereo not given),,3.98 µM (active)
C(=N\NC(=Nc1ccccc1)c1ccccn1)/c1ccccn1,0.998% [at 57.5 µM],
